HT1080 IDH1KD tx: kills HT-1080 cells with IDH1 knockdown. HT-1080 IDH1 knockdown viability, ATP luminescence, 48 h. Potency, µM (series often up to 46.1 µM), inactives show top-dose activity, negative = toxicity, usual class: cytotoxic. 360,000 tested, 2% active;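 also: potency is read from the fitted curve at half-maximal effect; 0% = DMSO wells and -100% = cell-free medium wells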
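CellTiter-Glo luminescence after 48 h compound exposure at 37 degrees C of IDH1-knockdown HT-1080 cells in 5% FBS RPMI. %Activity scaled between DMSO wells and cell-free media wells, with curves fitted and assigned curve classes.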
DT40 TDP1 no CPT: qHTS for Inhibitors of human tyrosyl-DNA phosphodiesterase 1 (TDP1): qHTS in cells in absence of CPT | DT40 Tdp1-/- hTDP1 cells, no CPT, ATP luminescence, 48 h | Potency, µM (highest dose often 46.2 µM), for inactives: at the top dose activity change, negative = growth inhibition, hits mostly inhibitors | 420,000 tested, 15% active | AID 686978, 2013; also: potency is read from the fitted curve at half-maximal effect; nearly all actives have a fitted effect of over 55% in size
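A cellular qHTS used chicken DT40 cells lacking endogenous Tdp1 but carrying stably transfected human TDP1. Compounds were applied without camptothecin, and cell growth kinetics were judged by ATP-dependent luminescence after ≥48 hr.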
IL-1B inflam inh: inhibitors of inflammasome signaling (IL-1 beta secretion); activity change, % at 57.5 µM; THP-1 LPS/ATP IL-1B secretion, AlphaLISA, 16 h; stronger effect = lower value; 360,000 tested, 4.7% active; in the data active = activity change below about -50%; inconclusive = mostly about -30% to -49%
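THP-1 cells pretreated 1 hr with compounds (up to 57.5 uM final), then stimulated with LPS (250 ng/mL final) plus ATP (1.25 mM final); secreted IL-1B measured by AlphaLISA after 16 hr, decreased signal indicating inhibition.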
ALOX12 inh: inhibitors of human 12S-lipoxygenase ALOX12; P18054; Potency, µM (series often up to 108 µM), for inactives: top-dose activity change, negative = inhibition, hits mostly inhibitors; purified 12hLO, xylenol orange hydroperoxide absorbance; 580,000 tested, 1.1% active; also: potency is read from the fitted curve at half-maximal effect
Target sequence (P18054 whole entry, looked up): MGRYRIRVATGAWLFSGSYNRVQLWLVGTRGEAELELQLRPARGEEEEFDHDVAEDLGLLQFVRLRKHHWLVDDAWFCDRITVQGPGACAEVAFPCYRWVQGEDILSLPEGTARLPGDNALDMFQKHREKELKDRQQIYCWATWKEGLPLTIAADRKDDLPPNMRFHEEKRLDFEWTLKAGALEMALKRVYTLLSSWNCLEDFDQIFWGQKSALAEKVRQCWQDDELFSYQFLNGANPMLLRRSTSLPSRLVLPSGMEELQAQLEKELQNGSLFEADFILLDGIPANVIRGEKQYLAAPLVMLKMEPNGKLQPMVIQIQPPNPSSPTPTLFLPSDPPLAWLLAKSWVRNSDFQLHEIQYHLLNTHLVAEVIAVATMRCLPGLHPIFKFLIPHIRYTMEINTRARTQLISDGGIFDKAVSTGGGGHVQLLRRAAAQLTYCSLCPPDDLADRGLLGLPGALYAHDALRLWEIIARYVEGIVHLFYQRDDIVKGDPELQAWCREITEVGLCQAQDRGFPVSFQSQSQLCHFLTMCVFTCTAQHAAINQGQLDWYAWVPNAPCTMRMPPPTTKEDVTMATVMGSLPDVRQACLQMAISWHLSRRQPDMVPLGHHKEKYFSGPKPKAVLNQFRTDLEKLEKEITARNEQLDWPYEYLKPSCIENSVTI
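Purified human 12hLO (150 nM final) in 25 mM Hepes, 0.01% Triton X-100, pH 7.0 was preincubated 15 min at room temperature with compound. Then 40 uM arachidonic acid was added, 30 min. Hydroperoxide was read by Fe-XO absorbance ratio 573/405 nm.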
HT1080NT lethal: kills 2HG-producing HT-1080-NT fibrosarcoma cells; 360,000 tested, 1.6% active; HT-1080-NT fibrosarcoma viability, CellTiter-Glo ATP luminescence, 48 h; Potency, µM (titrated, usually from 46.1 µM), for inactives: at the highest dose activity, negative = less viability, usual class: cytotoxic; AID 686970;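 also: NT is the 2HG producing partner of a matched IDH1 knockdown line; potency is read from the fitted curve at half-maximal effect; 0% = DMSO-treated cells and -100% = media-only wells without cells; nearly all actives have a fitted effect of over 55% in size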
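Fibrosarcoma NT cells, 750 per well in 5% FBS RPMI, were exposed to compound for 48 hours. Viability: CellTiter-Glo luminescence.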
TDP1 cell CPT: DT40-hTDP1 cell growth loss with CPT | chicken DT40 Tdp1-/-;hTDP1 cells + 20 nM CPT, ATP luminescence, 48 h | Potency, µM (doses to about 46.2 µM), without a hit: at the highest dose activity change, negative = growth inhibition, actives largely listed as inhibitors | 420,000 tested, 12% active | AID 686979; also: potency is read from the fitted curve at half-maximal effect; nearly all actives have a fitted effect of over 55% in size
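Chicken DT40 Tdp1-/- cells stably complemented with human TDP1 were seeded at 400 cells/well in medium containing 20 nM camptothecin, exposed to pin-transferred compounds, and grown at 37 °C for at least 48 hr. Viability was read as ATP luminescence.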
Active calls of the source: *; i = inactive; ? = inconclusive; . = not tested or not shown; [ ] = dose if it differs, or a comment. The sample as a whole holds a higher share of hits than the screen did. Unless noted, calls follow the shape of the dose curve; as a rule, active = well fitted curve in the direction sought with a large enough effect; inconclusive = small, poorly fitted or top-dose-only effect, or another doubt; inactive = no such curve, though single readings can be large; an effect the other way counts as inactive or inconclusive. Unless noted, % is scaled to controls: 0 for no effect and ±100 for the full control effect.

SMILES | HT1080 IDH1KD tx | DT40 TDP1 no CPT | IL-1B inflam inh | ALOX12 inh | HT1080NT lethal | TDP1 cell CPT
CCOC(=O)c1[nH]c2ccc(F)cc2c1NC(=O)CN1CCN(C/C=C/c2ccccc2)CC1 | 26µM* | ? | -79* | -2% | 21µM* | ?
Cc1ccc(NC2=C(NCCO)C(=O)c3ccccc3C2=O)cc1 | ? | ? | -17 | ? | ? | 13µM*
O=C1CC(c2ccco2)CC(O)=C1C=Nc1cc(Cl)ccc1O (stereo not given) | -27% | 18µM* | 21 | 6% | -1% | 15µM*
O=C(NCc1ccccc1)C(c1ccc(C(F)(F)F)cc1)n1c(=O)c(-c2cc3ccccc3[nH]2)nc2ccccc21 (stereo not given) | ? | 15µM* | 75 | ? | ? | ?
CCOC(=O)c1cccc(NC(=O)CCS(=O)(=O)c2ccc3c(c2)CCN3C(=O)CC)c1 | . | -29% | . | ? | . | ?
NC(=O)CC(NC(=O)Cc1cccc2ccccc12)c1ccc(N2CCc3ccccc3C2)c([N+](=O)[O-])c1 (stereo not given) | -18% | ? | ? | ? | -27% | 16µM*
O=C(c1ccc(C#CC2(O)CCCCC2)cc1)N1CCN(C(c2ccccc2)c2ccccc2)CC1 | -15%[9.24 µM] | ? | -58* | 117% | ? | ?
CC(=O)N1c2ccc(S(=O)(=O)NCC3CCC(C(=O)N(C)Cc4ccccc4)CC3)cc2CC1C (stereo not given) | -18% | ? | 0 | 14% | -17% | ?
COCCOC(=O)N1CCCCC1c1cc(C(=O)NCc2ccc(Cl)c(Cl)c2)no1 (stereo not given) | -12% | ? | -15 | 1% | 1% | 15µM*
O=C(NN1CCOCC1)c1cc(-c2ccc(Br)cc2)nc2ccccc12 | 7% | 7.3µM* | -17 | -7% | 13% | ?
CCN(CCNC(=O)C1CCCN(Cc2nc(-c3ccc(OC)cc3)oc2C)C1)c1ccccc1 (stereo not given) | -30% | 23µM* | -73* | 0% | ? | 16µM*
O=C(Nc1ccc(F)c(Cl)c1)c1cc(C2CCCN(S(=O)(=O)c3ccccc3)C2)on1 (stereo not given) | ? | ? | -15 | ? | -24% | ?
Cc1ccc(N(C(=O)c2nsc(Cl)c2Cl)C(C(=O)NC2CCCC2)c2ccc(O)cc2)cc1C (stereo not given) | -29% | ? | -65* | -13% | ? | ?
COc1cc2c(cc1OC)CN(C(=O)c1ccc(Cl)c(S(=O)(=O)N3CCCC3)c1)CC2 | 0% | ? | ? | 39% | -8% | 23µM*
O=C(CSc1nc(-c2ccc(F)cc2)cs1)NCC1CCCO1 (stereo not given) | -3% | 21µM* | -13 | -6% | 2% | -27%
O=C(NCCCN1CCOCC1)c1cc(-c2ccc(Br)cc2)nc2ccccc12 | -19% | ? | -68* | ? | -15% | ?
O=Cc1cccn1-c1ccc(F)cc1 | . | . | . | 6% | . | .
O=C(CNC(=S)NC(=O)c1ccc(Br)o1)c1ccccc1 | -1% | ? | 0 | 11% | -1% | 16µM*
CC(C)(O)CC[C@@H](O)[C@](C)(O)C1CC[C@@]2(O)C3=CC(=O)[C@]4(O)C[C@@H](O)[C@@H](O)C[C@]4(C)C3CC[C@]12C (stereo not given in full) | 0% | ? | 59 | 10% | 20% | ?
COc1cc(Cl)ccc1C(=O)NC1CCN(c2cc(-c3cccs3)[nH]n2)C1 (stereo not given) | . | . | . | 55% | . | .
COc1ccc(-c2csc(NC(=O)c3ccccc3F)n2)cc1 | 3% | ? | 29 | -6% | 7% | -4%
COc1ccc2nc3n(c2c1)[C@@H](CNC(=O)c1ccccn1)COC3 | . | . | . | 35%[176 µM] | . | .
COCCCNc1nc2c(c(=O)n(Cc3ccc(Cl)cc3)c(=O)n2C)n1C | -1% | -57% | -6 | 4% | -7% | -15%
Cc1ccc(S(=O)(=O)N(C)C[C@H]2Oc3cc(C#Cc4ccccc4)ccc3S(=O)(=O)N([C@H](C)CO)C[C@@H]2C)cc1 | -3% | 9.2µM* | 33 | 8% | 0% | 10µM*
CNc1nc2c(c(=O)[nH]c(=O)n2C)n1CCOc1ccccc1 | . | . | . | 6% | . | .
SMILES | HT1080 IDH1KD tx | DT40 TDP1 no CPT | IL-1B inflam inh | ALOX12 inh | HT1080NT lethal | TDP1 cell CPT
CC[C@H](C)[C@H]1CNC(=S)N1CC1CCN(CC2CCC(C)CC2)CC1 (stereo not given in full) | -3% | -17% | -3 | -9% | 0% | -29%
Cc1ccc(OS(=O)(=O)c2ccccc2)c(/C=N/N=C2\NC(=O)C(C)S2)c1 (stereo not given) | -24% | 18µM* | -3 | -3% | -2% | ?
COc1ccc(NS(=O)(=O)c2cccc(C(=O)N/N=C/c3cn(-c4ccccc4)nc3-c3ccccc3)c2)cc1 | ? | ? | ? | 1% | ? | 16µM*
COc1ccc(C(=O)N2CCC(c3ccncc3)CC2)cc1OC | . | -8% | . | -2% | . | -26%
COc1ccc(C/C(N)=N/n2cnnc2)cc1 | 3%[9.24 µM] | -12% | 12 | 11% | 2% | -3%
Cc1cccc(Nc2n[nH]c(=S)s2)c1C | 0% | -1% | 6 | 6.3µM* | 0% | 15%
Nc1ccc2c(C(F)(F)F)cc(C(F)(F)F)nc2n1 | 0% | -7% | 62 | -20% | 1% | 3%
O=C(/C=C\c1ccco1)NC(=S)Nc1ccccc1O | ? | ? | -10 | ? | ? | 18µM*
O=C(N/N=C\c1ccccn1)c1ccccc1O | ? | ? | -123* | 2% | -3% | 15µM*
COc1cc2nc(SCc3ccc(C(F)(F)F)cc3)n(Cc3cccs3)c(=N)c2cc1OC | -2% | 21% | -6 | -15% | 0% | -5%
O=C(c1ccc(F)cc1)N1CCC(OCCOc2cccnc2)CC1 | . | . | . | 31% | . | .
COc1ccc(-c2cc(C(F)(F)F)nc(SCC(=O)NC(C)(C)C)n2)cc1 | . | . | . | 23% | . | .
CC(C)(C)n1nc2c(c1NC(=O)c1ccc(F)c(F)c1)CS(=O)(=O)C2 | 1% | 16µM* | i | 0% | -6% | 1%
O=C(COc1ccccc1Cl)Nc1nc(-c2ccc(Br)o2)ns1 | . | . | . | -9% | . | .
O=C(NCCCN1CCCC1)c1ccc2c(c1)N(S(=O)(=O)c1ccccc1F)CC2 | . | . | . | -2% | . | .
Nc1c(C(=O)Nc2ccccc2)c2nc3ccccc3nc2n1-c1ccc(O)cc1 | ? | 2.1µM* | 0 | 0% | ? | 10µM*
COCCN(CC(N)=O)S(=O)(=O)c1cc(F)ccc1F | . | . | . | 2% | . | .
CCCOc1ccc(F)cc1-c1cc(C(=O)NCc2ccccc2OC)[nH]n1 | 0% | ? | -19 | 18% | -20% | ?
CCCCCc1ccc(-c2ccc(C3CCC(CC)CC3)cc2)nc1 (stereo not given) | . | . | . | 59% | . | .
CCc1ccc(N2CC(C(=O)OCC(=O)Nc3ccc(Cl)c(Cl)c3)CC2=O)cc1 (stereo not given) | . | . | . | 3% | . | .
COC(=O)[C@@]1(Sc2ccc(C)cc2)CC(=O)N(c2ccccc2)[C@@H]1c1ccccc1 | ? | 18µM* | -5 | ? | ? | 18µM*
CC(=O)C1=C(C)N(Cc2ccc(F)cc2)C(=S)NC1c1cccc(Br)c1 (stereo not given) | . | . | . | 40µM* | . | .
